G9a inh = inhibitors of human histone lysine methyltransferase G9a; hit rate 8.8% among 350,000; Potency, µM (doses to about 102 µM), without a hit: at the highest dose activity, negative = inhibition, hits mostly inhibitors; Q96KQ7; G9a H3K9 monomethylation, AlphaScreen, 2 h; note: % is set by controls: 0 for no effect and ±100 for the full control effect; nearly all actives have a fitted effect of over 75% in size
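AlphaScreen read-out: biotin-H3K9 peptide (500 nM) methylation by 20 nM enzyme with 20 uM SAM, 2 h at room temperature after 15 min compound preincubation; anti-monomethyl H3K9 antibody plus donor/acceptor beads, 10 min dark.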
Glioma ERSR ind = ER stress response induction in glioma; AID 602332; hit rate 0.02% among 420,000; U87-MG GRP78 promoter luciferase reporter, 16 h; Potency, µM, inactives show at the top dose activation, actives largely listed as activators; note: series mostly up to about 76 µM; % of control where 0% means no effect; nearly all actives have a fitted effect of over 35% in size
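Stably transfected U87-MG human glioma cells carrying a GRP78-based luminescent sensor were seeded at 1000 cells/well, pin-dosed with compounds and incubated 16 h. Luciferase reagent was then added, and end-point luminescence was read after 10 min at room temperature.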
Sfp inh = Sfp phosphopantetheinyl transferase inhibition. Biochemical Sfp PPTase activity, qHTS. Potency, µM, for the others: largest response in the series, negative = inhibition, most hits filed as inhibitors. hit rate 3.5% among 310,000. AID 1490;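 note: the enzyme is Sfp with the accession as filed and its product quenches rhodamine fluorescence; 0% = enzyme reaction without inhibitor and -100% = no enzyme wells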
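Compounds were incubated with enzyme (final 15 nM) for 15 min at room temperature before substrate addition started the reaction. Fluorescence at 525 nm excitation, 598 nm emission was recorded immediately and after 30 minutes.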
12-LOX inh = blocks human arachidonate 12S-lipoxygenase. hit rate 1.1% among 580,000. P18054. Potency, µM (series often up to 108 µM), for the others: top-dose activity change, negative = inhibition, hits mostly inhibitors. purified 12hLO, xylenol orange hydroperoxide absorbance; note: % is set by controls: 0 for no effect and ±100 for the full control effect
Target sequence (P18054 whole entry, looked up): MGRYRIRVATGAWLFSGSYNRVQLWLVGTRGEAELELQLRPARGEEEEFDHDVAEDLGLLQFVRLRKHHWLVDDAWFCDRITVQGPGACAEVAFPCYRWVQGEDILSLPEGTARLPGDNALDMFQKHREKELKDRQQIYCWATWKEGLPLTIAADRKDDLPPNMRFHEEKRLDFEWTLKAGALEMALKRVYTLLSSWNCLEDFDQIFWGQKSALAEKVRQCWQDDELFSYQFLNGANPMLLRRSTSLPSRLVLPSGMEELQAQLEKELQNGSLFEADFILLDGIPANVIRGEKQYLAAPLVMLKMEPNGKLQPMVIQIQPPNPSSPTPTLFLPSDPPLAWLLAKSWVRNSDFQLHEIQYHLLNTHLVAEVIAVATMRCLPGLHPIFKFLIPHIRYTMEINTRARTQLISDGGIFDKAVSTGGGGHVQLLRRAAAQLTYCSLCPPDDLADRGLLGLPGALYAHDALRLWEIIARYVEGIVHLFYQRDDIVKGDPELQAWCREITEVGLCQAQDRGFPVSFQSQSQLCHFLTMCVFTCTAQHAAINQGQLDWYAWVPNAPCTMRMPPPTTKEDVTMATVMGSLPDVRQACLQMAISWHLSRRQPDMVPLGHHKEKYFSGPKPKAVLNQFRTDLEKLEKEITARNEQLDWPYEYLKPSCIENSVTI
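Hydroperoxide product was detected by ferrous iron/xylenol orange as the 573 to 405 nm absorbance ratio. Arachidonic acid at 40 uM (final) was turned over for 30 min at room temperature by 150 nM human 12hLO, pH 7.0 Hepes buffer, after 15 min compound preincubation.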
VDR inh = blocks the human vitamin D receptor; Potency, µM, without a hit: max response, negative = inhibition, usual class: inhibitors; hit rate 0.93% among 400,000; VDR-SRC2-3 peptide fluorescence polarization, 2 h; AID 504847; P11473; note: % is set by controls: 0 for no effect and ±100 for the full control effect
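VDR–SRC2-3 interaction, FP format. Cmpds 23 nl via pintool, brief spin, 2 h ambient incubation.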
Starred values were filed as active, the others as inactive; ? = inconclusive; · = no result shown; [ ] = dose if it differs, or a comment. This excerpt belongs to a sample that is enriched for hits. Calls come from the whole dose curve; as a rule, active = well fitted curve in the direction sought with a large enough effect; inconclusive = small, poorly fitted or top-dose-only effect, or another doubt; inactive = no such curve, though single readings can be large; an effect the other way counts as inactive or inconclusive. Potency is the fitted concentration of half-maximal effect.

SMILES | G9a inh | Glioma ERSR ind | Sfp inh | 12-LOX inh | VDR inh
O=c1[nH]cnc(O)c1C(c1ccc(Br)cc1)c1c(O)nc[nH]c1=O | -36.6% | -4.6% | -6.6% | -13.1% | -2.3%
COc1ccc(NC2=C(NCCO)C(=O)c3ccccc3C2=O)cc1 | 14.1µM* | -4.6% | -1.2% | ? | ?
CC(C)N(C(=O)CSc1nnc(C2CC2)n1C1CC1)c1ccccc1 | 50.1µM* | -0.8% | · | 6.1% | 0.1%
O=C(NCC(O)CO)c1csc(Nc2cccc3ccccc23)n1 (stereo unspecified) | 39.8µM* | -2.3% | -18.1% | 21.2% | -5.0%
O=C1C2=C(NC(=S)NC2c2ccc(Cl)cc2)NC(c2ccc(Cl)cc2)N1c1ccc(Cl)cc1 (stereo unspecified) | 50.1µM* | -15.6% | ? | 0.0% | 6.3%
CN(C)/C=N/c1sc2c(c1C#N)CCCC2 | 50.1µM* | 6.1% | 44.7µM* | -0.4% | -10.0%
CN(C)c1cccc(C(=O)NNC(=S)NC2CC3CCC2C3)c1 (stereo unspecified) | 50.1µM* | 5.6% | 12.0% | -9.0% | -14.3%
CC(=O)C1=C(O)C(=O)N(CCNCCO)C1c1ccccc1 (stereo unspecified) | -10.6%[59 µM] | -5.1% | 2.7% | -19.1% | 9.1%
CC(C)C1=NOC2(CCN(Cc3ccc(F)cc3)C2)C1 (stereo unspecified) | · | · | · | -0.3%[12.5 µM] | ·
Cn1nc(C(=O)NCC(=O)N2CCCCCCNC(=O)CC2c2ccccc2)c2ccccc21 (stereo unspecified) | · | · | · | 26.7% | ·
COc1ccccc1C(=O)NNC(=O)C(=O)NC(C)(C)C | -21.5% | -0.6% | -7.1% | 9.5% | -13.3%
Cn1c(=O)c(C(=O)COC(=O)c2cc(C(F)(F)F)nc3c(C(F)(F)F)cccc23)c(N)n(CC2CC2)c1=O | 50.1µM* | · | 10.6% | -0.5% | ·
COc1ccc2[nH]c(=O)c(CN(C(=O)c3cccc(Cl)c3)c3ccccc3C)cc2c1 | -39.5%[59 µM] | -1.3% | · | -26.2% | 6.9%
CCOC(=O)c1c(CNCCN(CC)CC)n(C)c2cc(Br)c(OC)cc12 | 79.4µM* | -5.3% | 0.7% | ? | -14.6%
COCCNC(=O)/C(C#N)=C/c1cc(Br)c(O)c(OC)c1 | 14.1µM* | 1.4% | -3.9% | 63.5% | -1.8%
O=C(c1ccc(Br)cc1)N1CCC(CN2CCOCC2)CC1 | · | · | · | 13.8% | ·
CC(O)C(O)[C@H]1CNc2nc(N)[nH]c(=O)c2N1 (stereo partly specified) | 3.77µM* | -2.0% | -28.1% | · | -12.4%
CN1CCN(C(=O)CCCN2C(=O)/C(=C/c3cccc(Br)c3)SC2=S)CC1 | 39.8µM* | -7.8% | -19.8% | ? | 1.4%
CCN1CCN(c2ccc(NC(=O)c3cccc(OCc4ccccc4)c3)cc2)CC1 | ? | -6.7% | -20.7% | -21.6% | 9.8%
O=[N+]([O-])c1ccc(N/N=C/c2ccc(O)c(O)c2O)c(S(=O)(=O)N2CCOCC2)c1 | · | -0.5% | 7.08µM* | -2.6% | ?
CCN(CC)CCn1c2ccccc2c(=O)c2c(O)ccc(O)c21 | · | -4.7% | · | 25.1µM* | -20.9%
COc1cc(/C=C/C(=O)c2cccc(O)c2)cc(Cl)c1O | · | · | · | 25.1µM* | ·
OCCN1CCN(c2ncnc3c2c(-c2ccccc2)cn3-c2ccc(F)cc2)CC1 | -44.2% | -2.3% | -14.1% | 7.6% | -3.7%
COC(=O)COc1cc(C)cc2oc(=O)cc(-c3ccccc3)c12 | · | · | · | -0.6% | ·
Cc1ccc(C2C(C(=O)c3cc4ccccc4o3)=C(O)C(=O)N2c2cc(C)on2)cc1 (stereo unspecified) | -0.4%[0.0925 µM] | -2.7% | 15.3% | ? | 79.4µM*
SMILES | G9a inh | Glioma ERSR ind | Sfp inh | 12-LOX inh | VDR inh
COCCNc1ncc(-c2cccc(OC)c2)c2c1OCC2 | · | · | · | -1.4%[176 µM] | ·
N#Cc1nc(COc2cccc(Cl)c2)oc1NCc1ccco1 | 50.1µM* | 5.1% | ? | ? | -9.4%
Oc1ccc(NCc2ccc(OCc3ccccc3)cc2)cc1 | 7.94µM* | ? | 56.2µM* | 271.1% | 89.1µM*
Cn1cccc1Cc1nnc(SCC(=O)N2CCCCCC2)n1CCc1ccccc1 | 50.1µM* | -5.6% | -8.6% | 416.8% | 11.8%
Cc1c(C(=O)Nc2ccc(C(=O)O)cc2)nnn1-c1ccccc1 | -5.6%[59 µM] | -11.0% | · | -8.6% | -1.1%
Cc1ccc(Nc2ccc(N)cc2S(=O)(=O)O)cc1 | 31.6µM* | -4.9% | 10.1% | ? | -30.0%
O=S(=O)(O)c1cc(O)c2ccc(Nc3ccccc3)cc2c1 | · | 0.4% | · | 17.8µM* | -22.7%
CCCN(C(=O)CSCc1c(C)noc1C)c1c(N)n(Cc2ccccc2)c(=O)[nH]c1=O | 44.7µM* | -0.5% | · | -27.4% | -1.7%
COc1cc(/C=N/NC(=S)NCCc2ccccc2)cc(OC)c1OC | -7.0% | 6.9% | 0.8% | 0.0% | 18.9%

Compound activity as filed in PubChem.
